Compound activity (PubChem)
TMEM16A inh = TMEM16A chloride channel inhibitors, primary screen, cell-based, HTS; 310,000 tested, 1.2% active; Anoctamin-1 (Mus musculus), Q8BHY3; HEK293 TMEM16A/YFP iodide influx fluorescence, ionomycin; normalized B-score (activity score, 25-100; higher = stronger inhibition) at 10 µM;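 active means ratio plate-corrected score three or more library SD toward inhibition, starting fluorescence score within five deviations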;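 further: score derived from kinetic fluorescence span divided by baseline fluorescence per well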
ANO1 activ = TMEM16A chloride channel activators or potentiators, primary screen, cell-based, HTS; 340,000 tested, 0.3% active; B-score at 10 µM; Anoctamin-1 (Mus musculus), Q8BHY3; HEK293 TMEM16A/YFP-H148Q/I152L, iodide quench fluorescence; active compounds read low;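 active means fluorescence-ratio B-score plate-corrected deviation score at least 3 library SD below zero, with starting fluorescence score within 5 deviations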;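 further: channel opened by trigger with iodide after compound preincubation; score built on the fluorescence ratio of max minus min over baseline; more negative score means more quench and so TMEM16A activation or potentiation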
CHT allo act = CHT positive allosteric modulators, primary screen, cell-based, membrane potential dye, choline EC20; AID 488977, 2010; 310,000 tested, 0.49% active; CHT-expressing cells; active compounds read high; LV-AA mutant CHT in HEK293 cells; B-score at 10 µM;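 active means initial fluorescence not abnormally high and integrated response B-score, plate-corrected, over 3 SD above library mean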
CHT inh = inhibitors of human choline transporter CHT. High affinity choline transporter 1 (Homo sapiens), Q9GZV3. CHT-expressing cells, membrane potential dye, choline response; active compounds read low. B-score at 10 µM. 310,000 tested, 0.86% active;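 active means B-score over 3 SD under the library average, and starting fluorescence ratio not unusually high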;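 further: choline stimulus applied at its EC90 after an EC20 pre-addition; B-score computed on integrated fluorescence ratio after choline addition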
CHT block conf = CHT inhibitors, confirmation, cell-based, membrane potential dye, duplicate; shares compounds with CHT inh; CHT-expressing cells, choline membrane potential dye; LV-to-AA substituted CHT, HEK293 cells; CHT activity remaining % of control (active compounds read low), % at 10 µM; 2,400 tested, 70% active; AID 493221, 2011;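 active means choline transporter activity left, mean of duplicates at 10 µM, below buffer-only control mean minus 3 SD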;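 further: depolarization triggered by choline at its EC90 following an EC20 pre-addition; 0% = hemicholinium-3 full block and 100% = buffer-only control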
HEK293 MPD ctr = membrane potential effects in parental HEK293, counter-screen for CHT inhibitor project, cell-based, membrane potential dye; shares compounds with CHT inh; membrane potential ratio readout (active if shifted either direction beyond buffer ±3SD; no single direction) at 10 µM; AID 493222, 2011; 2,400 tested, 4% active; choline response; active = decrease or increase beyond buffer ±3SD;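 further: parental cells lack the transporter so any hit is non-specific; ratio is peak minus trough fluorescence over baseline after EC90 choline challenge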
* = called active by the depositor; i = inactive; · = not tested or not shown. This is a sample that favours compounds with a hit; in the whole collection about 2.3% have one here.

SMILES | TMEM16A inh | ANO1 activ | CHT allo act | CHT inh | CHT block conf | HEK293 MPD ctr
O=[N+]([O-])c1ccc(O)c(C2=NNC(c3ccccc3F)C2)c1 (configuration not stated) | 100* | i | i | -10* | 20%* | i
CCCN(CCC)CCNC(=O)c1cc2c(-c3ccc(Cl)cc3)nn(C)c2s1 | i | i | i | i | · | ·
O=C(Nc1ccccc1)c1cccc(S(=O)(=O)NC2CCCC2)c1 | i | i | i | -5.2* | 36%* | i
O=C(CSc1ccccn1)N1CCN(c2ncc(C(F)(F)F)cc2Cl)CC1 | i | i | i | -5.3* | i | i
O=S(=O)(c1ccccc1)c1nc(-c2ccccc2)oc1N1CCOCC1 | i | i | i | i | · | ·
O=S(=O)(c1cccs1)N1CCN(CCOc2ccc(Cl)cc2)CC1 | · | i | · | · | · | ·
COc1ccc(N2CC(C(=O)N[C@@H](CC(C)C)C(=O)NC3CCCCC3)CC2=O)cc1 (some centres not stated) | i | i | i | i | · | ·
CCCCCCCCCCCCN1[C@@H](CC(=O)O)c2cc(C(F)(F)F)ccc2S1(=O)=O | 100* | i | i | -7.3* | 44%* | i
CN(Cc1cccnc1)C(=O)c1ccc(Cl)c(NS(=O)(=O)c2ccc(F)cc2)c1 | · | i | · | · | · | ·
O=C(CCN1C(=O)/C(=C\c2cccc(Br)c2)SC1=S)NCCCN1CCOCC1 | i | i | i | -5.6* | 69%* | i
Cc1ccccc1NC(=O)Cc1nc(COC(=O)c2cc([N+](=O)[O-])ccc2N)cs1 | i | i | i | i | · | ·
COc1cccc(NC(=O)CN(C)C(=O)c2ccc(COc3ccccc3)cc2)c1 | i | i | i | i | · | ·
Cc1ncnc(N)c1CCCNc1ccccc1 | · | i | · | · | · | ·
CC1Cc2nc(SCC(=O)N3CCCc4ccccc43)n(C)c(=O)c2S1 (configuration not stated) | i | i | i | -7.6* | 24%* | i
O=C(COC(=O)C1(c2ccccc2F)CCCC1)N1CCN(C(=O)c2ccco2)CC1 | i | i | i | -5.4* | 68%* | i
Oc1ccc2ccccc2c1N=Nc1ccccc1F | i | i | i | i | · | ·
O=c1oc2ccccc2c(O)c1Cc1cc(Cl)c2cccnc2c1O | i | i | i | -7.3* | 69%* | i
O=C(NC1CCCCCCC1)NC1CCCCC1 | i | i | i | -5.7* | i | i
NNC(=O)Cn1nc(Cc2ccccc2)n(N)c1=O | · | i | · | · | · | ·
CCOC(=O)c1ccc(NC(=S)NNC(=O)C2(C)CC2(Cl)Cl)cc1 (configuration not stated) | i | i | i | -6.7* | i | i
CC/C(=C(/CC)c1ccc(O)cc1)c1ccc(O)cc1 | i | i | i | -7.4* | 55%* | i
CCOc1ccccc1C(=O)NC(C)c1ccc2c(c1)OCO2 (configuration not stated) | i | i | i | -6.4* | 46%* | i
CC(C)(C)CC(C)(C)NCC(O)COc1c(F)cc(Br)cc1F (configuration not stated) | i | i | i | -5.5* | 60%* | -9*
C(#Cc1ccccc1)C[N+]1(CC#Cc2ccccc2)CCCCC1 | i | i | i | i | · | ·
Cn1c(SCC(=O)NC2CCCC2)nnc1C(F)(F)F | · | i | · | · | · | ·
SMILES | TMEM16A inh | ANO1 activ | CHT allo act | CHT inh | CHT block conf | HEK293 MPD ctr
COc1ccccc1NC(=O)COC(=O)CCn1c(C)csc1=O | i | i | i | i | · | ·
CCOC(=O)c1cc(CC)sc1NC(=O)COc1ccc2c(C)cc(=O)oc2c1 | i | i | i | -7.3* | i | i
CC(=O)Nc1ccc(-c2csc(NNC(=O)c3ccc(C)cc3)n2)cc1 | i | i | i | i | · | ·
CCN(CCNC(=O)CN1CCN(Cc2ccc(Cl)cc2)C1=O)c1ccccc1 | i | i | i | -6.2* | 66%* | i
Cc1cccc(NC(=O)CSCC(=O)N(C)CCOc2ccc(Cl)cc2)c1 | i | i | i | i | · | ·
O=C(CSc1cccc[n+]1[O-])Nc1cc(Cl)ccc1[N+](=O)[O-] | · | i | · | · | · | ·
COc1cc(C(=O)NC2CC(C)(C)CC(C)(C)C2)ccc1OC1CCN(C(C)=O)CC1 | i | i | i | -6.9* | 4.8%* | i
CC(NC(=O)c1ccccc1F)c1nnc(SCC(=O)NC2CCCC2)n1C (configuration not stated) | i | i | i | i | · | ·
O=[N+]([O-])c1cc(-c2ncccn2)c([N+](=O)[O-])s1 | i | i | i | -6.3* | 48%* | i
Cc1ccc(CN(Cc2cc3cc4c(cc3[nH]c2=O)OCCO4)Cc2nnnn2Cc2ccco2)cc1 | i | i | i | i | · | ·
O=C(c1cccc(S(=O)(=O)Nc2ccccc2Cl)c1)N1CCN(c2ccccc2O)CC1 | · | i | · | · | · | ·
CCc1nnc(NC(=O)c2cc(S(=O)(=O)N(CC)CC)ccc2Cl)s1 | i | i | i | -5.9* | 52%* | i
CCCN1CCN(CCCNC(=S)Nc2ccc3nc(N4CCN(CC)CC4)cc(C)c3c2)CC1 | i | i | i | -6.7* | 13%* | i
CCN(CC(=O)Nc1ccc2c(c1)CCC2)Cc1nc2ccccc2c(=O)[nH]1 | i | i | i | -5.1* | i | i
O=C(c1ccc(CN2CCc3ccccc3C2)cc1)N1CCN(c2ccc(F)cc2)CC1 | i | i | i | -5* | i | i
CCCCSc1nc(C)cc(SCC(=O)N/N=C/c2cccc(OC)c2O)n1 | 100* | i | i | i | · | ·
O=C(CCc1ccc(S(=O)(=O)N2CCOCC2)cc1)N/N=C/c1ccc(O)c(O)c1O | i | i | i | -12* | i | i
CSCc1ccc(C(=O)N2CCCC(Nc3ccc(F)cc3)C2)o1 (configuration not stated) | i | i | i | -5.2* | i | i
CN(CC(=O)Nc1cccc(F)c1)C(=O)c1cccnc1Sc1ccccc1Cl | i | i | i | i | · | ·
CCC(C)NC(=O)c1cn(CC)c2cc(N3CCN(C)CC3)c(F)cc2c1=O (configuration not stated) | i | i | i | i | · | ·
